# Measurements published in PubChem BioAssay AID492998 (Southern Research Specialized Biocontainment Screening …, 2010).
# About 550 (24%) of roughly 2,300 compounds were called active. The list is a sample of the results. Potency and affinity values are given separately. A number with no mark means an inactive call. The rule behind the calls is not given here.
# Experiment: Vero E6 cell cytotoxicity, dose response, cytotoxicity control for non-replicating M. tuberculosis project, secondary assay (AID 492998);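 note: 100% = vehicle-treated cells and 0% = background wells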
# Settings: series mostly up to 20 µM; viability: at the top concentration
row,Structure (SMILES),viability
1,O=C(CCSc1nnc(-c2ccncc2)o1)Nc1cccc(Cl)c1,106%
2,CCc1ccc(OCCCC(=O)Nc2nccs2)cc1,102%
3,COc1ccc(C(=O)C2CCCN(C(=O)c3ccc(CSC)o3)C2)cc1F (stereo not drawn),94.1%
4,CSc1ccc(C(=O)C2CCCN(Cc3cc4ccccc4[nH]3)C2)cc1 (stereo not drawn),102%
5,O=C(CCS(=O)(=O)c1ccc(Cl)cc1)Oc1ccc2c(c1)OCO2,111%
6,CC1=NN(C(=O)COc2ccccc2)C(O)(c2ccccc2)C1 (stereo not drawn),108%
7,CC(Cc1cccs1)NC(=O)c1cccc(Cl)c1 (stereo not drawn),96.6%
8,CCc1ccc(NC(=O)C(=O)NNC(=O)c2cccc(OC)c2)cc1,96.3%
9,Cc1ccc(C(=O)Oc2cccc(-n3cnnn3)c2)cc1,87.5%
10,CCOC(=O)c1csc(-c2snnc2C)n1,99%
11,O=C(NNC1=C(C(=O)C(F)(F)F)CCC1)c1ccccc1Cl,80.3%
12,N#CC1=C(N)Oc2n[nH]c(-c3cccnc3)c2C1c1ccc([N+](=O)[O-])o1 (stereo not drawn),99.4%
13,Cc1c(-c2ccc(Br)cc2)nc2ccccn12,102%
14,Cc1ccc(-c2nnc(NC3CCCC3)s2)cc1,98.6%
15,CCOC(=O)c1c(C)nc2cc(C)ccn12,103%
16,Cc1ccc(-c2nc3ccccn3c2Nc2ccccc2)o1,97.9%
17,FC(F)(F)c1ccc(-c2nnc(-c3cccnc3)o2)cc1,111%
18,CCOC(=O)c1ccc(N=CC2=C(O)CC(C)(C)CC2=O)cc1,118%
19,O=C(c1nnc(-c2ccc(Cl)cc2)o1)C1CCCC1,88.8%
20,COc1ccc(CNC(=O)COC(=O)C2CC3C=CC2C3)cc1 (stereo not drawn),105%
21,CSc1ccc(COC(=O)CCS(=O)(=O)c2ccc(C)cc2)cc1,110%

row,Structure (SMILES),viability
1,Cc1cc(OCCCn2ccnc2)ccc1C(C)C,89.4%
2,C=C1Cn2c(nnc2-c2ccc(Cl)cc2)S1,106%
3,Cc1cccc(OC(=O)c2ccc3nccnc3c2)c1,95.6%
4,CCOC(=O)CN(C#N)c1nc(N(C)C)nc(N(C)C)n1,95%
5,Cc1cc(OCCCCn2ccnc2)cc(C)c1Cl,81.2%
6,O=C(COC(=O)c1ccccc1Br)Nc1ccccc1F,99.3%
7,O=C(NCc1ccc2c(c1)OCO2)c1ccc(Cl)s1,108%
8,Cc1cccc(Cn2ccc(NC(=O)c3ccc4c(c3)OCO4)n2)c1,90.8%
9,CCc1ccc(NC(=O)COc2ccc3c(c2)OCO3)cc1,93.2%
10,CCOC(=O)c1csc(COc2ccc(OC)cc2)n1,112%
11,CC1(c2nnc(Cc3ccccc3)o2)CC(c2ccccc2[N+](=O)[O-])=NO1 (stereo not drawn),93.6%
12,Cc1ccc(CNC(=O)c2cnccn2)cc1,110%
13,Cc1ccc(C(=O)Nc2nccs2)cc1,97.7%
14,CN1C(=O)CC(N2CCC(c3nc4ccccc4s3)CC2)C1=O (stereo not drawn),102%
15,O=C(CNC(=O)c1ccccc1F)OCc1csc(-c2ccccc2)n1,90.8%
16,O=C(CCSc1ccc(Cl)cc1)NC1CCCC1,98%
17,FC(F)c1nnc2ccc(Cl)nn12,93.2%
18,Cc1ncsc1CCOC(=O)c1ccc([N+](=O)[O-])cc1,89.9%
19,CN(C)S(=O)(=O)c1ccc(C(=O)Oc2ccccc2)cc1,100%
20,CCOC(=O)c1c(-c2ccc(C)o2)csc1NC(=O)CN1CCCCC1,79.5%
21,O=C(OCC(=O)C12CC3CC(CC(C3)C1)C2)c1ccccn1,103%

row,Structure (SMILES),viability
1,O=C(NC(=S)NNC(=O)[C@H]1C[C@@H]1c1ccccc1)c1cccc(F)c1,76.5%
2,COc1ccc(OCC(=O)NNC(=O)c2ccccn2)cc1,95.1%
3,COc1ccc(C(=O)N/N=C/c2cccc3cccnc23)cc1,81.4%
4,O=C(COc1ccc(Cl)cc1)NNC(=O)c1ccccn1,71.8%
5,O=C(Nc1ncccc1O)c1ccc(Oc2ccccc2)cc1,91.3%
6,O=C(NNC(=O)C12CC3CC(CC(C3)C1)C2)c1cnccn1,92.2%
7,O=C(N/N=C/c1ccc[nH]1)c1cccnc1,94.2%
8,COc1cccc2[nH]c3c(Cl)ncnc3c12,84.3%
9,CC1CCCN(CCSc2ccc(Cl)cc2)C1 (stereo not drawn),92.3%
10,O=C(COc1ccc2ccccc2c1)Nc1ccncc1,100%
11,O=C1C=CC(=O)N1N(c1ccccc1)c1ccccc1,111%
12,O=C(c1cccc2cccc(O)c12)N1CCCCC1,99.4%
13,Cn1c(SCc2c(F)cccc2Cl)nc2c(c1=O)SCC2,74.7%
14,Cc1cccc(NC(=O)CCSc2nnc(Cc3ccccc3)o2)c1,102%
15,O=C(COC(=O)CCC(=O)c1ccc(F)cc1)Nc1ccc(F)cc1F,101%
16,CC(/C=C/c1ccco1)=N/NC(=O)c1ccc(C)nc1,106%
17,COc1ccc(OCC(=O)N/N=C2\CCc3ccccc32)cc1,102%
18,CCOc1ccccc1NC(=O)COn1nnc2ccc(Cl)cc21,99.8%
19,COc1ccc(CN=C(C#N)C2=C(O)c3ccccc3C2=O)cc1,91.6%
20,COc1cccc(NC(=O)c2cnc(SC)nc2)c1,108%
21,COc1cccc(NC(=O)c2ccc(C(=O)c3ccccc3)o2)c1,95.3%
